Here are results for 13 molecules from PubChem BioAssay (NCATS).

A short description of assay [1]: High-throughput drug toxicity screening in the BPDCN cell line Gen2.2 (AID 1224824).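 Also: cells exposed to compounds for 48 h before reading.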 As to conditions: Gen2.2 BPDCN cells; at 45.8 µM (top of the series) unless noted. A digest of the protocol: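 Seed 500 exponentially growing Gen2.2 cells/well; add compounds by pin tool; incubate 48 h, 37 °C, 5% CO2; add CellTiter-Glo, 15 min RT; read luminescence. % activity vs DMSO (100%) and bortezomib (0%).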

Assay [2] in a line: High-throughput drug toxicity screening in the BPDCN cell line Cal-1 (AID 1224825). To be noted: Cal-1 BPDCN cell viability, qHTS; at 45.8 µM (top of the series) unless noted. A digest of the protocol:
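Exponentially growing Cal-1 cells, 500 per well in phenol red-free RPMI with 10% FBS, were exposed to compounds for 48 h at 37 °C, 5% CO2. Viability was read by CellTiter-Glo luminescence and normalised to DMSO (100%) and 9.2 uM bortezomib (0%).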
For orientation: In qHTS, concentration-response curves come from the screen itself.

The nature of assay [3]: qHTS profiling of the MIPE4 collection as inhibitors of Plasmodium falciparum (3D7) proliferation (AID 743344). As to conditions: P. falciparum 3D7 in erythrocytes, SYBR Green DNA fluorescence, 72 h; at 28.5 µM (top of the series) unless noted. A digest of the protocol:
(§1)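 Erythrocytes infected with P. falciparum (0.3% parasitemia, 2.5% hematocrit) incubated with compounds 72 h at 37 C, 5% CO2. Lysis with saponin/Triton buffer containing SYBR Green I, overnight at room temperature in the dark; DNA fluorescence (485/535 nm) normalised to 0.29 uM artemisinin and DMSO.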

The nature of assay [4]: qHTS profiling of the MIPE4 collection as inhibitors of Plasmodium falciparum (DD2) proliferation (AID 743345). To be noted: P. falciparum Dd2 in erythrocytes, SYBR Green DNA, 72 h; at 28.5 µM (top of the series) unless noted. A digest of the protocol: as §1
A short description of assay [5]: qHTS profiling of the MIPE4 collection as inhibitors of Plasmodium falciparum (DD2) proliferation (Rep 2) (AID 743346). As to conditions: P. falciparum Dd2 in erythrocytes, SYBR Green DNA, 72 h; at 28.5 µM (top of the series) unless noted. The method, boiled down: as §1
A short description of assay [6]: qHTS profiling of the MIPE4 collection as inhibitors of Plasmodium falciparum (HB3) proliferation (AID 743347).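 Also: plate controls were DMSO vehicle wells for no effect and artemisinin wells for full effect.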 To be noted: P. falciparum HB3 in erythrocytes, SYBR Green DNA, 72 h; at 28.5 µM (top of the series) unless noted. The method, boiled down: as §1
Assay [7] can be described thus: qHTS assay for measurement of the activity of small molecule inhibitors on Zika virus induced Caspase-3 activity in human iPSC derived neural progenitor cells (hNPCs) (AID 1224857; active = well fitted curve in the direction sought with a large enough effect; an effect the other way counts as inactive or inconclusive; also: % of control where 0% means no effect; nearly all actives have a fitted effect of over 65% in size). A digest of the protocol: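 Percent inhibition of virus-induced caspase-3/7 luminescence (Caspase-Glo), scaled between uninfected cells and Zika-infected cells. hNPCs received compound 1 hr before ZIKV at 2 FFU/cell, with 6 hours infection at 37 C.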

Assay [8] in a line: qHTS assay for measurement of the activity of small molecule inhibitors on Zika virus induced Caspase-3 activity in human astrocytoma cells (AID 1224859; active = well fitted curve in the direction sought with a large enough effect; an effect the other way counts as inactive or inconclusive;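 also: plate controls were ZIKV-infected untreated cells for no effect and uninfected cells for full effect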). A digest of the protocol: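 Luminescent caspase-3/7 read-out (30 min reagent, room temperature) in human SNB-19 cells infected 6 h with ZIKV (2 FFU/cell) after 1 h compound pre-incubation; Data were normalised to uninfected and infected wells.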

The nature of assay [9]: qHTS Screen of the MIPE 4.0 Collection Against Ewings Sarcoma (TC71) (AID 1259253; active = well fitted curve in the direction sought with a large enough effect; an effect the other way counts as inactive or inconclusive; also: nearly all actives have a fitted effect of over 40% in size; also: potency is read from the fitted curve at half-maximal effect). A digest of the protocol: (§2)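 Compound titrations go onto adherent log-phase cells 4 h after seeding, incubate 48 h at 37C, then CellTiter-Glo luminescence reports viability relative to DMSO and cell-free controls.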
A short description of assay [10]: qHTS Screen of the MIPE 4.0 Collection Against Ewings Sarcoma (TC32) (AID 1259256; active = well fitted curve in the direction sought with a large enough effect; an effect the other way counts as inactive or inconclusive; also: nearly all actives have a fitted effect of over 45% in size; also: potency is read from the fitted curve at half-maximal effect). The method, boiled down:
as §2

Assay [11] is described as follows: qHTS Screen of the MIPE 4.0 Collection Against Ewings Sarcoma (EW8) (AID 1259255; active = well fitted curve in the direction sought with a large enough effect; an effect the other way counts as inactive or inconclusive; also: nearly all actives have a fitted effect of over 35% in size; also: potency is read from the fitted curve at half-maximal effect;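 as to viability: 100% = DMSO-treated cells and 0% = medium-only wells without cells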). The method, boiled down: as §2
Assay [12] is described as follows: qHTS profiling for inhibitors of Plasmodium falciparum (3D7) proliferation (AID 743322).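 Also: infected erythrocytes exposed to compound for 72 h before lysis; 100% = DMSO vehicle wells and 0% = 0.29 µM artemisinin.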 To be noted: P. falciparum 3D7 proliferation; at 28.7 µM (top of the series). A digest of the protocol: as §1
A short description of assay [13]: qHTS profiling for inhibitors of Plasmodium falciparum (DD2) proliferation (AID 743323). As to conditions: lower = more inhibition; at 28.7 µM (top of the series). The method, boiled down: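 Parasite proliferation measured via DNA-dye fluorescence, as uninfected erythrocytes lack DNA. Cultures at 0.3% parasitemia and 2.5% hematocrit incubated 72 h with compound; signal scaled between vehicle and 0.29 uM artemisinin wells.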

Assay [14] in a line: qHTS profiling for inhibitors of Plasmodium falciparum (HB3) proliferation (AID 743324; active = well fitted curve in the direction sought with a large enough effect; an effect the other way counts as inactive or inconclusive;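 also: 100% = DMSO vehicle wells and 0% = artemisinin-treated control wells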). To be noted: Plasmodium falciparum HB3 blood-stage proliferation; at 28.7 µM (top of the series). The method, boiled down:
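P. falciparum HB3 grown in erythrocytes (0.3% parasitemia, 2.5% hematocrit final) with compound for 72 h at 37 C, 5% CO2. Parasite DNA detected by SYBR Green after saponin/triton lysis overnight; normalized to 0.29 uM artemisinin and DMSO.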

Molecules are shown by their SMILES. Results filed as inconclusive are left out. Active and inactive are the calls of the source. Unless noted, no rule for the calls is given here.

Regarding `CN1C[C@H]2c3ccccc3Oc3ccc(Cl)cc3[C@@H]2C1`, the cell viability, % of control (lower = more cytotoxic) in [1] came out at 54.1%. For the same molecule, the viability (% of control) in [2] came to 73.9%.

In turn, `COc1ccc(-c2oc3c(CC=C(C)C)c(OC4O[C@H](CO)[C@@H](O)[C@H](O)[C@@H]4O)cc(O)c3c(=O)c2OC2O[C@@H](C)[C@H](O)[C@@H](O)[C@@H]2O)cc1` (some centres not stated) came in with a parasite growth, % of DMSO control in assay [3] of 8.49%. The parasite growth remaining, % of DMSO control (lower = more inhibition) in assay [4] was 5.99%. For the same molecule, the parasite growth, % of control (lower = inhibition) in assay [5] stood at 36.2%. Also, the growth, % of control in assay [6] came to 11.3%. For the same molecule, the cell viability, % of control (lower = more cytotoxic) in [1] is 68.1%. In addition, the viability (% of control) in assay [2] is 102%. Also, the Potency entry in assay [7] and in [8] was “inactive” throughout. For the same molecule, the Potency in assay [9] and in assay [10] was 26.4 µM (active) each time.

Turning to `O=C(NCc1ccncc1)C12C[C@H]3C[C@@H](C1)CC(c1ccc(Cl)cc1)(C3)C2`, the parasite growth, % of DMSO control in [3] was 20%. Besides, in [4], the parasite growth remaining, % of DMSO control (lower = more inhibition) amounted to 93.6%. Besides, the parasite growth, % of control (lower = inhibition) in assay [5] was 26%. In [6], this molecule registered a growth, % of control of 42.3%. Moreover, the cell viability, % of control (lower = more cytotoxic) in assay [1] is 16.2%. The viability (% of control) in assay [2] was 11.3%. In addition, the Potency entry in assay [7] and in assay [8] was “inactive” throughout. The Potency in assay [9] is 26.4 µM (active).

In the case of `CNC(=O)c1ccccc1Sc1ccc2c(C=Cc3ccccn3)n[nH]c2c1`, the cell viability, % of control (lower = more cytotoxic) in [1] was determined as 311%.

`CC[C@H]1OC(=O)[C@H](C)C(=O)[C@H](C)[C@@H](O[C@H]2O[C@H](C)C[C@H](N(C)C)[C@@H]2O)[C@](C)(OC)C[C@@H](C)C(=O)[C@H](C)[C@H]2N(CCCCn3cnc(-c4cccnc4)c3)C(=O)O[C@]12C`: the parasite growth, % of DMSO control in [3] was found to be 5.78%. The parasite growth remaining, % of DMSO control (lower = more inhibition) in [4] was 14.5%. Further, in assay [5], the parasite growth, % of control (lower = inhibition) amounted to 32.9%. In addition, the growth, % of control in assay [6] came to 9.46%. In [1], the cell viability, % of control (lower = more cytotoxic) stood at 122%. The viability (% of control) in [2] amounted to 93.6%. The Potency result in [7] and in assay [8] was “inactive” each time. The Potency was 20.9 µM (active) in assay [11] and 16.6 µM (active) in assay [10].

As to `Cc1cc(OCCCc2c(C(=O)O)n(Cc3cccnc3)c3c(-c4c(COc5ccc(N6CCN([S+](C)(=O)[O-])CC6)cc5)nn(C)c4C)cccc23)cc(C)c1Cl`, the parasite growth, % of DMSO control in [3] worked out at 6.87%. Moreover, the parasite growth remaining, % of DMSO control (lower = more inhibition) in [4] was 8.65%. In assay [5], this molecule came in with a parasite growth, % of control (lower = inhibition) of 16%. Besides, the growth, % of control in assay [6] stood at 5.16%. Besides, the cell viability, % of control (lower = more cytotoxic) in [1] stood at 62.9%. For the same molecule, the viability (% of control) in assay [2] turned out to be 96.7%. The Potency result in assay [7] and in assay [8] was “inactive” each time. Moreover, the Potency is 20.9 µM (active) in assay [9] and 23.5 µM (active) in [10].

Take `CC[C@H]1OC(=O)[C@H](C)[C@@H](O[C@H]2C[C@@](C)(OC)[C@@H](O)[C@H](C)O2)[C@H](C)[C@@H](O[C@@H]2O[C@H](C)C[C@H](N(C)C)[C@@H]2O)[C@](C)(O)C[C@@H](C)CN(C)[C@H](C)[C@@H](O)[C@]1(C)O`: the remaining parasite growth % (stronger effect = lower value) in assay [12] amounted to 11.3%. This molecule also showed an activity, percent of control in [13] of 19.2%. The remaining proliferation (% of control), lower = more inhibition in assay [14] came to 31.5%. Besides, the parasite growth, % of DMSO control in assay [3] came out at 33.2%. The molecule further registered a parasite growth remaining, % of DMSO control (lower = more inhibition) in assay [4] of 24.6%. The molecule also came in with a parasite growth, % of control (lower = inhibition) in assay [5] of 14%. In assay [6], the growth, % of control was 59%. Besides, the cell viability, % of control (lower = more cytotoxic) in assay [1] amounted to 184%. Besides, the viability (% of control) in assay [2] worked out at 120%. For the same molecule, the Potency result in [7] and in [8] was “inactive” in each case. The Potency in assay [11] was 16.6 µM (active); in assay [10] it was 13.2 µM (active).

On to `Cc1c(O)cccc1C(=O)N[C@@H](CSc1ccccc1)[C@H](O)CN1C[C@H]2CCCC[C@@H]2C[C@@H]1C(=O)NC(C)(C)C`, for which the parasite growth, % of DMSO control in assay [3] is 10.1%. The parasite growth remaining, % of DMSO control (lower = more inhibition) in [4] came out at 36%. In assay [5], the parasite growth, % of control (lower = inhibition) was 37.7%. Also, the cell viability, % of control (lower = more cytotoxic) in assay [1] is 66.8%. Besides, the viability (% of control) in assay [2] is 4.13%. The Potency result in assay [7] and in [8] was “inactive” throughout. Also, the results for the Potency in [9] and in assay [11] were 20.9 µM (active) and 23.5 µM (active), respectively.

Consider `C[C@]12CC[C@@H]3c4ccc(O)cc4C[C@@H](CCCCCCCCCS(=O)CCCC(F)(F)C(F)(F)F)[C@H]3[C@H]1CC[C@H]2O` (some centres not stated), for which the parasite growth, % of DMSO control in assay [3] stood at 5.44%. In assay [4], this molecule had a parasite growth remaining, % of DMSO control (lower = more inhibition) of 8.45%. Moreover, in assay [6], the growth, % of control was determined as 3.95%. The cell viability, % of control (lower = more cytotoxic) in [1] was 105%. Besides, the viability (% of control) in [2] was 108%. In addition, the Potency result in assay [7], in assay [8] and in assay [10] was “inactive” in each case. In addition, the Potency in [9] was 14.8 µM (active).

Regarding `O=C(CCCCCCC(=O)Nc1ccccc1)NO`, in assay [1], the cell viability, % of control (lower = more cytotoxic) was found to be 171%.

For the molecule `CN1[C@@H]2CCC[C@@H]1CC(NC(=O)c1nn(C)c3ccccc13)C2` (some centres not stated), the cell viability, % of control (lower = more cytotoxic) in assay [1] came out at 97.5%. In addition, the viability (% of control) in [2] was 105%.

As for `CCS(=O)(=O)N1CC(CC#N)(n2cc(-c3ncnc4[nH]ccc34)cn2)C1`, the cell viability, % of control (lower = more cytotoxic) in assay [1] was 134%. Further, the viability (% of control) in [2] was 17.5%.

`NC[C@@H]1O[C@@H](O[C@H]2[C@@H](O)[C@H](O[C@@H]3[C@@H](O)[C@@H](N)C[C@H](N)[C@H]3O[C@H]3O[C@H](CN)[C@@H](O)[C@@H](O)[C@H]3N)O[C@H]2CO)[C@H](N)[C@@H](O)[C@@H]1O` displayed a parasite growth, % of DMSO control in assay [3] of 88%. In addition, the parasite growth remaining, % of DMSO control (lower = more inhibition) in assay [4] amounted to 92.7%. The molecule also yielded a parasite growth, % of control (lower = inhibition) in assay [5] of 90%. In assay [1], the cell viability, % of control (lower = more cytotoxic) was 134%. The viability (% of control) in assay [2] is 147%. Further, the Potency result in assay [7], in assay [8], in assay [9] and in assay [11] was “inactive” each time.
